Reference: the supplement of paper PMC3334620
Over roughly 33,000 sequences, “E-score (-0.5 to 0.5)” has its median near -0.012; the highest 2% begin near 0.27. Only a selection was taken, and the highest values are over-represented in it overall.

target: T1, Vhr1 (UniProt P40522); assay: PBM E-score (8-mer binding enrichment) (E-score (-0.5 to 0.5)); higher = stronger / more preferred TF binding; details: protein concentration: 200 nM; construct: GST-full length
T1 sequence: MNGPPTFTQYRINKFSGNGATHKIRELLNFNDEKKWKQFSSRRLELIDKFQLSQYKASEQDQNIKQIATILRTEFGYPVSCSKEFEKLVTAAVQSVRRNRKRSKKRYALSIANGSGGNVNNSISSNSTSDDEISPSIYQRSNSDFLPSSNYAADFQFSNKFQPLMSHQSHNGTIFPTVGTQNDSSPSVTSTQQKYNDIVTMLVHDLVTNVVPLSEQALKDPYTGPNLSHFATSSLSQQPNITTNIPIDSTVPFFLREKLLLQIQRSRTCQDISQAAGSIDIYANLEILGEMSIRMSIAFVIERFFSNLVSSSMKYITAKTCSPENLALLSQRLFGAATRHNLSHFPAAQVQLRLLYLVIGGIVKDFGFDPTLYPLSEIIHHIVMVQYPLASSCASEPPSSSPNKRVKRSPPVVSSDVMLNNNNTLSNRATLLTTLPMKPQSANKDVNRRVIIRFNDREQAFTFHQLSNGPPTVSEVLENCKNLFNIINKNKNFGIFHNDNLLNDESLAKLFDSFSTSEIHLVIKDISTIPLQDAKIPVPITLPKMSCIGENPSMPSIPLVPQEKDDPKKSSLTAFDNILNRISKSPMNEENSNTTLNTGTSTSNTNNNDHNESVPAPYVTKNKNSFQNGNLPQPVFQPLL
Procedure: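 Universal 'all 10-mer' protein binding microarrays (Agilent AMADID 015681) probed with GST-tagged S. cerevisiae TFs (full-length or DBD) made by in vitro transcription/translation (PURExpress), about 100-200 nM. Bound TF was detected with fluorescent anti-GST. Each ungapped 8-mer (which stands for itself and its reverse complement) is scored by the PBM enrichment score (E-score), a modified Wilcoxon-Mann-Whitney statistic from -0.5 to +0.5, computed with the Universal PBM Analysis Suite. Scale: above 0.35 generally sequence-specific binding.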

Row | Sequence | PBM E-score
1 | CTAGATGC | 0.00921
2 | AACAGCAT | 0.0405
3 | GGGAATCA | 0.307
4 | GGGACTCA | 0.261
5 | CAACCCGC | 0.272
6 | CCCAGCAG | 0.0474
7 | CTCCCCGA | -0.116
8 | AGTAGTCC | 0.0701
9 | CCAGCCAA | -0.119
10 | ACCACATC | 0.276
11 | AGCCATTC | -0.00524
12 | CAGACTAC | 0.136
13 | ATCTCATC | 0.0646
14 | ATGTGTGG | 0.08
15 | ACTGCCCC | -0.0425
16 | ATAGTCGC | 0.243
17 | CGTCACAG | 0.152
18 | CTAGCGAC | -0.00899
19 | TCTTAACA | -0.0919
20 | ACTCAGTA | 0.281
21 | CGCGAGTA | 0.112
22 | TCACACCA | 0.17
23 | GCGAATCC | 0.0147
24 | CCAATTCG | -0.173
25 | CGCACGCC | 0.167

Row | Sequence | PBM E-score
26 | ATCAGTCA | 0.306
27 | CTAAAGAG | -0.0856
28 | ATCACCCC | 0.199
29 | CGTGAAAC | -0.243
30 | AACTACTA | 0.078
31 | ATAATACC | 0.212
32 | GAGTCCGC | 0.224
33 | ATATATCC | 0.273
34 | GTGAGCCA | 0.355
35 | GCATTGAC | -0.0613
36 | GCGATTGA | -0.121
37 | ACTGACCC | 0.0589
38 | ACTCACAG | 0.325
39 | CCCATGGA | 0.0783
40 | CTGGAGTC | 0.356
41 | ACCGACTG | 0.177
42 | CTCATCAC | 0.0121
43 | AATGAGTG | 0.157
44 | GGCAAAGA | -0.0131
45 | GACTATGA | 0.289
46 | CGGAATCC | 0.0628
47 | CCCCACCG | 0.188
48 | CGTAGTAA | -0.095
49 | CCTGTGCA | -0.0814
50 | GATCACGC | 0.193

Row | Sequence | PBM E-score
51 | TATAGTGA | -0.0332
52 | TACCAACA | 0.145
53 | GAACGATA | -0.0543
54 | CATGTTCG | 0.0242
55 | CATAGTCG | 0.238
56 | CCGACTGC | 0.126
57 | ACGCTAGC | -0.322
58 | CGCGGGCA | 0.287
59 | GCCGCCAC | -0.0771
60 | ACTTGGCG | 0.0405
61 | GACATCAC | 0.0237
62 | TCCGACAA | -0.0624
63 | GCACTTGA | -0.145
64 | ATGACTGC | 0.41
65 | GATTTCCA | 0.0482
66 | CGCTCACA | 0.137
67 | CAACTCAG | 0.0745
68 | CTCATAAC | 0.00985
69 | AACGGTCC | -0.263
70 | ACTCCACG | -0.104
71 | AGTAGTTG | 0.29
72 | TAGCACAA | -0.0198
73 | AACTAAAT | -0.0313
74 | GTCACGTA | 0.13
75 | CTCACGCC | 0.239

Row | Sequence | PBM E-score
76 | ACGTGACA | -0.197
77 | ACTCCCAA | 0.112
78 | CGAGCAGA | 0.0217
79 | AACATCTA | -0.152
80 | CCCCGCTA | -0.0924
81 | CCTCACAG | 0.0151
82 | GACTACTC | 0.31
83 | ACTCACGG | 0.352
84 | CCGTTTAG | -0.0628
85 | CGGCAGTA | -0.109
86 | ACAAATCG | 0.0133
87 | CATGAGGC | -0.159
88 | CCCGCCAC | 0.321
89 | ACTCAGTC | 0.314
90 | ACAGCCTA | 0.0389
91 | GGTAATGA | 0.023
92 | ATGAGTCG | 0.462
93 | ACCAACAA | 0.359
94 | ATTCGAGC | -0.0346
95 | AACCCACA | 0.168
96 | CTGTGTGC | 0.177
97 | GCGGTAGC | 0.0852
98 | AAACCACG | -0.079
99 | ATAATCAT | 0.389
100 | ATCAGAAC | 0.0119

Row | Sequence | PBM E-score
101 | CGGTCATA | -0.0676
102 | CTTAATCA | 0.214
103 | CATTCACA | 0.00907
104 | GACCCAAA | 0.0473
105 | GTAGTCAA | 0.262
106 | GCGAGTAA | 0.2
107 | AAATCATC | 0.245
108 | ACTACCAT | 0.278
109 | AAAAGAGG | -0.134
110 | ATACTCAA | 0.178
111 | GTACACAC | 0.261
112 | GGAATCAC | 0.388
113 | ACCATGTG | 0.295
114 | GACCCGCC | 0.322
115 | GCCTTCAC | -0.0812
116 | TTAGTCAA | 0.168
117 | AGTATATC | 0.0944
118 | CCTCGCGC | -0.0292
119 | CACTAGAC | 0.0875
120 | AAATCATG | 0.29
121 | ACACACCT | 0.283
122 | AGCCATTG | 0.172
123 | CTTGCTGC | -0.113
124 | ACCCGCGT | 0.00191
125 | CTAGGGGC | -0.146

Row | Sequence | PBM E-score
126 | AATGTTGA | 0.043
127 | AAGATTAC | -0.0671
128 | CCAACAGA | -0.0653
129 | ACTAGGCT | 0.154
130 | ACCGACTA | -0.0288
131 | CGCCCTCA | -0.16
132 | GGGCTTGA | -0.125
133 | CTGGAGTA | -0.0097
134 | TCGACTCA | 0.349
135 | AGCGAGTA | 0.119
136 | ACTCCGAT | 0.1
137 | AGGGGTGA | -0.0936
138 | TCGCTGAA | 0.0432
139 | GTAGTCAC | 0.441
140 | ATACATAC | 0.293
141 | CCTGAATC | 0.0923
142 | AGTCGGTG | 0.246
143 | AATAGTCG | 0.148
144 | CGGAGTCC | 0.324
145 | CTCACCCC | 0.318
146 | ATTACTCA | 0.29
147 | CTGTGTTA | 0.169
148 | CGGATTCA | 0.0469
149 | AAGAGTTG | -0.154
150 | GTACCCGA | -0.161

Row | Sequence | PBM E-score
151 | AAACCATA | 0.0822
152 | GAGTCTCA | 0.256
153 | CACCAAGG | 0.0118
154 | CAACTATC | 0.125
155 | ATTCTATC | -0.154
156 | ACATCCCG | 0.231
157 | AGACACCG | 0.21
158 | CACACCTC | 0.285
159 | GCGGGCTA | -0.119
160 | CAAGGCAC | -0.0306
161 | AGCCACAT | 0.22
162 | ACACACGG | 0.155
163 | ATGAGTGG | 0.162
164 | GGTCTTTA | -0.0868
165 | CGGCTCGC | 0.0809
166 | ATAGGGTC | 0.197
167 | CAACCGCG | 0.3
168 | CGACCCCC | -0.261
169 | CCTCAGTA | -0.106
170 | ACAGTTCC | -0.00019
171 | AAAGTCGC | 0.137
172 | ACTTCTAT | -0.0176
